Measured values: PMC7862700, “An all-to-all approach to the identification of sequence-specific readers for epigenetic DNA modifications on cytosine”

What was measured:
Experiment in all cases: DAPPL (digital affinity profiling via proximity ligation, sequencing); 10 mM Tris-HCl pH 7.5, 50 mM NaCl, 1 mM DTT, 4% glycerol, room temperature, 30 min; GST-TFs on glutathione beads, 16-mer random dsDNA library, 0.1% formaldehyde crosslink after washing; high values mean tight binding
FLI1 = target: T1, FLI1 (Homo sapiens, UniProt Q01543 1-452); settings: protein: recombinant; tags: N-terminal GST; dsDNA, one strand shown
T1 sequence: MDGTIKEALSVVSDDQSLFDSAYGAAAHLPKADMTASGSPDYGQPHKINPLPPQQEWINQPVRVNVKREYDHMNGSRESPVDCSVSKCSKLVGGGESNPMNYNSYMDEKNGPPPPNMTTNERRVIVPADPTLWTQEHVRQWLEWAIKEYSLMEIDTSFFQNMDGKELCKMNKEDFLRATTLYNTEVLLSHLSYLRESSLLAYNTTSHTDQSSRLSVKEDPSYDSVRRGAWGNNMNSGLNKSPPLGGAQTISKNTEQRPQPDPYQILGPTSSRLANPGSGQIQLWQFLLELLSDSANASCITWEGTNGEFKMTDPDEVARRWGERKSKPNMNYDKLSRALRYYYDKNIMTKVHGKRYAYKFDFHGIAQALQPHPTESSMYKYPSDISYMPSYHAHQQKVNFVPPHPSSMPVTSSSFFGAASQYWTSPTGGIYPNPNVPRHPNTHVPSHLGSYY
Procedure, shortened: (§1)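 The binding signal reported is, for every hexamer, its read frequency for a factor over its read frequency for the tag-only sample. Reads came from pools of yeast-expressed, GST-fused human transcription factors on glutathione beads, barcoded with DNA and mixed with that sample, which were incubated with 200 nmole of a random double-stranded 16-mer DNA library in Tris/NaCl/DTT/glycerol buffer at room temperature for 30 min. After washing, the pools were crosslinked with 0.1% formaldehyde, proximity-ligated with BsaI/T4 ligase for 1 h at 37 °C, PCR-amplified and sequenced on an Illumina NextSeq500.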

ELK1 = target: T2, ELK1 (Homo sapiens, UniProt P19419 1-428); settings: protein: recombinant; tags: N-terminal GST; dsDNA, one strand shown
T2 sequence: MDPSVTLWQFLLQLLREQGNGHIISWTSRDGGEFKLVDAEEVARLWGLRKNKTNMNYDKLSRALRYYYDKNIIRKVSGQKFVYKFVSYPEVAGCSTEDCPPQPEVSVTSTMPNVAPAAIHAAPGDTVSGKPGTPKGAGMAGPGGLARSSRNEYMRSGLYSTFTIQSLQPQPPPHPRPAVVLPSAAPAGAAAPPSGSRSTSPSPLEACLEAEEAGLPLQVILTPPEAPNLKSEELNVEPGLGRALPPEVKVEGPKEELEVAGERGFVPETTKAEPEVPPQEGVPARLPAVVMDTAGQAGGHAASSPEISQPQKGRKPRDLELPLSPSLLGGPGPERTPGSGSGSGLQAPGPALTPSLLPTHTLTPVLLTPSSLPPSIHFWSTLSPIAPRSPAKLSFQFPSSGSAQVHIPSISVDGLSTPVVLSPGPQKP
Procedure, shortened: as §1

GABPA = target: T3, GABPA (Homo sapiens, UniProt Q06546 1-454); settings: protein: recombinant; tags: N-terminal GST; dsDNA, one strand shown
T3 sequence: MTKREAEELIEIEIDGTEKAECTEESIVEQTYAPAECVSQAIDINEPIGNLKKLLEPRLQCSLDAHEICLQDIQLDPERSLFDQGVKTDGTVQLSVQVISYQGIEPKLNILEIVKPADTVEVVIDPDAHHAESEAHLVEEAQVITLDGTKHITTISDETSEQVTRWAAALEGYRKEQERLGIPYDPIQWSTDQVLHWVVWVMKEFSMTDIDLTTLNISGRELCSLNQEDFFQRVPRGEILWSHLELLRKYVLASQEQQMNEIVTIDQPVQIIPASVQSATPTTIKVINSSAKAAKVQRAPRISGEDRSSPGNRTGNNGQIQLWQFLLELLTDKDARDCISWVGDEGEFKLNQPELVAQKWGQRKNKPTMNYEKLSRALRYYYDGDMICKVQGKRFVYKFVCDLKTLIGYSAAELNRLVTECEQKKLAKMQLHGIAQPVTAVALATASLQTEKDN
Procedure, shortened: as §1

ERG = target: T4, ERG (Homo sapiens, UniProt P11308 1-479); settings: protein: recombinant; tags: N-terminal GST; dsDNA, one strand shown
T4 sequence: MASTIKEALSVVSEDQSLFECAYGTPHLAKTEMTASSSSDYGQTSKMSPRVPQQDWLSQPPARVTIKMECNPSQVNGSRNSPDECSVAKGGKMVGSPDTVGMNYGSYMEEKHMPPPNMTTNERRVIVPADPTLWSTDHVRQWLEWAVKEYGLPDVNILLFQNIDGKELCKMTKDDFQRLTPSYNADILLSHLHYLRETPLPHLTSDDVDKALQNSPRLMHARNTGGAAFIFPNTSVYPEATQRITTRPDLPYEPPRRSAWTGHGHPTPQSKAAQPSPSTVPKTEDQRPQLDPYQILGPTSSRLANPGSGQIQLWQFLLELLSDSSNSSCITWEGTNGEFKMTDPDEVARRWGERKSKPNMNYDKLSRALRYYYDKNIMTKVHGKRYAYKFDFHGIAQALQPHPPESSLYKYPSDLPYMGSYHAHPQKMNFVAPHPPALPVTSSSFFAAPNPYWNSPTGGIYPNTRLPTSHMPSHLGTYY
Procedure, shortened: as §1

ELF1 = ELF1 (Homo sapiens, UniProt P32519 1-619); settings: protein: recombinant; tags: N-terminal GST; dsDNA, one strand shown
Chain of ELF1 (P32519 whole entry): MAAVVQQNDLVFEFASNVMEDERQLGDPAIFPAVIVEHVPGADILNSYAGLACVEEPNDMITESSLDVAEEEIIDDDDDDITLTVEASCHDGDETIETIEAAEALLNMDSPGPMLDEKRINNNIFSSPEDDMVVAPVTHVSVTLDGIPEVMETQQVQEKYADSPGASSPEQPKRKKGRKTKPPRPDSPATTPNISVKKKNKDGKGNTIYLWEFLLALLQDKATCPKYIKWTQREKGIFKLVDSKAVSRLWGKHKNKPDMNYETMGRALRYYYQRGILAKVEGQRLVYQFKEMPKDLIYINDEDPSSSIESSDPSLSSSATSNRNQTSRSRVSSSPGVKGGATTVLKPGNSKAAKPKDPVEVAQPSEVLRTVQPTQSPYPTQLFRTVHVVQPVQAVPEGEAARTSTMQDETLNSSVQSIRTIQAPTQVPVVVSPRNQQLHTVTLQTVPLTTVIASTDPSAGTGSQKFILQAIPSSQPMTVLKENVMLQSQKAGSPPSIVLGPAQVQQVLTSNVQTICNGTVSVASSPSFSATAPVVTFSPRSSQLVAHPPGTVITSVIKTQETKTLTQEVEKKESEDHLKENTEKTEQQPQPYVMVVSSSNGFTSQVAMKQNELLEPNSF
Procedure, shortened: as §1

EHF = target: T5, EHF (Homo sapiens, UniProt Q9NZC4 1-300); settings: protein: recombinant; tags: N-terminal GST; dsDNA, one strand shown
T5 sequence: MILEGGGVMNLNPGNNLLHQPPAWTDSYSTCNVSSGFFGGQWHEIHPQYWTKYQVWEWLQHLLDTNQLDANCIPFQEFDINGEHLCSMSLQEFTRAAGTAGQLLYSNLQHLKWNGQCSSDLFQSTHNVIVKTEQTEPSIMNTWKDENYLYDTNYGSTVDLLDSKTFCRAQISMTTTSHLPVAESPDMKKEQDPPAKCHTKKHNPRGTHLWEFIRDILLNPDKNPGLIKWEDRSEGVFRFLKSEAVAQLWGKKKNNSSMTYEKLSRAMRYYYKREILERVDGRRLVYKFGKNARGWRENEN
Procedure, shortened: as §1

SPI1 = SPI1 (Homo sapiens, UniProt P17947 1-270); settings: protein: recombinant; tags: N-terminal GST; dsDNA, one strand shown
Procedure, shortened: as §1

SPIB = SPIB (Homo sapiens, UniProt Q01892 1-262); settings: protein: recombinant; tags: N-terminal GST; dsDNA, one strand shown
Chain of SPIB (Q01892 whole entry): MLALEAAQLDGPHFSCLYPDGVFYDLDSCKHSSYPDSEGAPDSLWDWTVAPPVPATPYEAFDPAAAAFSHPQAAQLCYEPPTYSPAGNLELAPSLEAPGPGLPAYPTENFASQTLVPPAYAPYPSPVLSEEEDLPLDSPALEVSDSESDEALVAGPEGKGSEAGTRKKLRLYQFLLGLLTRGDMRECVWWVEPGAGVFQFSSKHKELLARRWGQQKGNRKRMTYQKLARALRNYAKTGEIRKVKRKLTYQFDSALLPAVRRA
Procedure, shortened: as §1

ELK3 = target: T6, ELK3 (Homo sapiens, UniProt P41970 1-407); settings: protein: recombinant; tags: N-terminal GST; dsDNA, one strand shown
T6 sequence: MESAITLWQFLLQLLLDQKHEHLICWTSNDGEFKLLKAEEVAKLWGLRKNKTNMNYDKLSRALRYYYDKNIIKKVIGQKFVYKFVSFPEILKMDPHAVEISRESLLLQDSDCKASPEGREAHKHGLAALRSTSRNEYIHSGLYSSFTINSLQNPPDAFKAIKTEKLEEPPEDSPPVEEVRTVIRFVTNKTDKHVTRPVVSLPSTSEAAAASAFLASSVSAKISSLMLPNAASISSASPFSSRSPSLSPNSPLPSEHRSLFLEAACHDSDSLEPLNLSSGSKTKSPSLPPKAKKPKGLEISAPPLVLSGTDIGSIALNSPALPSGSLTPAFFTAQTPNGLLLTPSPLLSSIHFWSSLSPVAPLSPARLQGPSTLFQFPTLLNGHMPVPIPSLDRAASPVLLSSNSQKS
Procedure, shortened: as §1

FEV = target: T7, FEV (Homo sapiens, UniProt Q99581 1-238); settings: protein: recombinant; tags: N-terminal GST; dsDNA, one strand shown
T7 sequence: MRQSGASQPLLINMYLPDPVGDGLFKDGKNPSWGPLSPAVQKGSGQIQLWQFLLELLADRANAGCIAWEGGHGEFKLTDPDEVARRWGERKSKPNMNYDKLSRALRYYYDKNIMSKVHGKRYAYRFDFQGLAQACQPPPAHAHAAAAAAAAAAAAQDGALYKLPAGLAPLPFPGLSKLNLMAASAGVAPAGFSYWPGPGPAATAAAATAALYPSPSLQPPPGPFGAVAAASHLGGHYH
Procedure, shortened: as §1

ETV5 = ETV5 (Homo sapiens, UniProt P41161 1-510); settings: protein: recombinant; tags: N-terminal GST; dsDNA, one strand shown
Chain of ETV5 (P41161 whole entry): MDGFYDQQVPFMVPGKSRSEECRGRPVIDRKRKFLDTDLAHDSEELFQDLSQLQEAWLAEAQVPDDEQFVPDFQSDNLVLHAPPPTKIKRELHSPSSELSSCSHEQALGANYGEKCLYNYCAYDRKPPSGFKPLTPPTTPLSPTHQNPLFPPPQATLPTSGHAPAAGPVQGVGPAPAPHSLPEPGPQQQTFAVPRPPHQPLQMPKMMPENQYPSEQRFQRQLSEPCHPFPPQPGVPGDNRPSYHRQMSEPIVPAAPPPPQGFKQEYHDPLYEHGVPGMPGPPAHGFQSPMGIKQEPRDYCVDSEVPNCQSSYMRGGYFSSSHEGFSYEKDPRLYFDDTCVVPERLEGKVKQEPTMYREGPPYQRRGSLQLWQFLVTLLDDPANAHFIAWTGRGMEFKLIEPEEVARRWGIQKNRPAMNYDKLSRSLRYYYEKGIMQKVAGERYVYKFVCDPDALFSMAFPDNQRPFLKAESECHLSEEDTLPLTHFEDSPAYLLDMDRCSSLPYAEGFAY
Procedure, shortened: as §1

HSF1 = HSF1 (Homo sapiens, UniProt Q00613 1-529); settings: protein: recombinant; tags: N-terminal GST; chain copies: 3; dsDNA, one strand shown
Chain of HSF1 (Q00613 whole entry): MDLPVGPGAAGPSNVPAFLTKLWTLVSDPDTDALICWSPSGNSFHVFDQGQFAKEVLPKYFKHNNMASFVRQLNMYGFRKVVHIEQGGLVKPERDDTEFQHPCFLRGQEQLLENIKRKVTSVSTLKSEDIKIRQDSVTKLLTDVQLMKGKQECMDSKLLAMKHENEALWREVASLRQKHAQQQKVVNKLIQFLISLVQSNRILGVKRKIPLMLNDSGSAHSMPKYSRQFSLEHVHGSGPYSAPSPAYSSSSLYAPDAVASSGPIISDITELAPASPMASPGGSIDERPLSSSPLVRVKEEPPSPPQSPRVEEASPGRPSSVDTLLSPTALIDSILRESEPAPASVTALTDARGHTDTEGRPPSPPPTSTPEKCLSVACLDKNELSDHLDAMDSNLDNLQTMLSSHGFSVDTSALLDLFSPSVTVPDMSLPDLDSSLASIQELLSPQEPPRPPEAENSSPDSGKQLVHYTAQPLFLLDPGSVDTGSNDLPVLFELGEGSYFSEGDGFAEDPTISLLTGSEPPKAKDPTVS
Procedure, shortened: as §1

SPIC = target: T8, SPIC (Homo sapiens, UniProt Q8N5J4 1-248); settings: protein: recombinant; tags: N-terminal GST; dsDNA, one strand shown
T8 sequence: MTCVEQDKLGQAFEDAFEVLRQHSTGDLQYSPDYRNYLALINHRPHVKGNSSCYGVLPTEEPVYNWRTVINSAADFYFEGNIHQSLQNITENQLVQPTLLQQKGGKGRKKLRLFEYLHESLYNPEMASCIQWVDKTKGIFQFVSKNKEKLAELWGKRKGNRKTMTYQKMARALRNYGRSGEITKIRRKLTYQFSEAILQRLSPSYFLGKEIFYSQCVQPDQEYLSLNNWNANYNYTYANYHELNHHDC
Procedure, shortened: as §1

ELF4 = ELF4 (Homo sapiens, UniProt Q99607 1-663); settings: protein: recombinant; tags: N-terminal GST; dsDNA, one strand shown
Chain of ELF4 (Q99607 whole entry): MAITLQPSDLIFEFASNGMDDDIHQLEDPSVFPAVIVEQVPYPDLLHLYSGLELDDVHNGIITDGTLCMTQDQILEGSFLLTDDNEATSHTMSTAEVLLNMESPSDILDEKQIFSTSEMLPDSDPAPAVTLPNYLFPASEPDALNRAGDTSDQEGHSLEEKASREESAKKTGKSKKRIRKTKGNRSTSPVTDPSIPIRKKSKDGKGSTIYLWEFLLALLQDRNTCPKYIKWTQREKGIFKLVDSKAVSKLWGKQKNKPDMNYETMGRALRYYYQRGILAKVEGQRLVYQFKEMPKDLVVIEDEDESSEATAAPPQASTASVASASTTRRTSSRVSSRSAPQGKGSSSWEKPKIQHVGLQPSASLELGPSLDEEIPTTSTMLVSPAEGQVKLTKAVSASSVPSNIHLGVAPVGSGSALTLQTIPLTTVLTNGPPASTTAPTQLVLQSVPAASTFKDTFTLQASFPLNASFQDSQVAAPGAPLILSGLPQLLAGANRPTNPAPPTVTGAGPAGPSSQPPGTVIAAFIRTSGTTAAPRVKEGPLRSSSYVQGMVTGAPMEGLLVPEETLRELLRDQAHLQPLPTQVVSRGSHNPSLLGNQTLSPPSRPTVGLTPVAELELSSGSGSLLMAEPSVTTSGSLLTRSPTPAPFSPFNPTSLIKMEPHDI
Procedure, shortened: as §1

ELK4 = target: T9, ELK4 (Homo sapiens, UniProt P28324-2 1-405); settings: protein: recombinant; tags: N-terminal GST; dsDNA, one strand shown
T9 sequence: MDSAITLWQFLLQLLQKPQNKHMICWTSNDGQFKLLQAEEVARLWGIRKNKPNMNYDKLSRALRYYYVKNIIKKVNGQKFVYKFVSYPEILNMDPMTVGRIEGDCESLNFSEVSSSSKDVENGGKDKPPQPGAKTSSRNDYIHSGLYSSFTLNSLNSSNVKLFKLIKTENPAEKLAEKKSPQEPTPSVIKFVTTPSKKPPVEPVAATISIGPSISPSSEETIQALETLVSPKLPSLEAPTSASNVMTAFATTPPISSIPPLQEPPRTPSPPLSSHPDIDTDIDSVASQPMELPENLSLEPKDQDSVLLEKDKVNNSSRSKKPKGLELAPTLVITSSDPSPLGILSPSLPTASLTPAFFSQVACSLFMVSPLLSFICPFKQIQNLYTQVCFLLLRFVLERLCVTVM
Procedure, shortened: as §1

ETV2 = target: T10, ETV2 (Homo sapiens, UniProt O00321 1-342); settings: protein: recombinant; tags: N-terminal GST; dsDNA, one strand shown
T10 sequence: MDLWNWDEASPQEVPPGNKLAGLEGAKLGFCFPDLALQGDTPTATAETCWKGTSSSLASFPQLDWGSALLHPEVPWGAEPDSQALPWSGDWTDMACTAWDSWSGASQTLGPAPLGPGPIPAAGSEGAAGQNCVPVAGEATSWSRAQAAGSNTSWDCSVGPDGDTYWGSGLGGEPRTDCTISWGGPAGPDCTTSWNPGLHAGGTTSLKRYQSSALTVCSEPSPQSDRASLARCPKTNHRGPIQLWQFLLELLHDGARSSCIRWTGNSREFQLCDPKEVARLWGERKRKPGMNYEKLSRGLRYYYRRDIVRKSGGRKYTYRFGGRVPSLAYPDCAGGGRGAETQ
Procedure, shortened: as §1

ELF3 = target: T11, ELF3 (Homo sapiens, UniProt P78545 1-371); settings: protein: recombinant; tags: N-terminal GST; dsDNA, one strand shown
T11 sequence: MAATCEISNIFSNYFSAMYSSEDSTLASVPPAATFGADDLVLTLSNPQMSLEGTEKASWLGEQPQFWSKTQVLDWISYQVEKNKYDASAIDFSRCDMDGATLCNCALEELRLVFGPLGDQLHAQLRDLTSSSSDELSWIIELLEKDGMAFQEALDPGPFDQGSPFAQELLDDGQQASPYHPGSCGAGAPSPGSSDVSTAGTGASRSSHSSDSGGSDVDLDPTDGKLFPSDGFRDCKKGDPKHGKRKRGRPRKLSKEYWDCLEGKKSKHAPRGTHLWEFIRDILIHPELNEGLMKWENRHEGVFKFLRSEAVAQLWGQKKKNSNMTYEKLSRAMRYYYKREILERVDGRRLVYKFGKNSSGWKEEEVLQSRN
Procedure, shortened: as §1

CRX = CRX (Homo sapiens, UniProt O43186 1-299); settings: protein: recombinant; tags: N-terminal GST; dsDNA, one strand shown
Chain of CRX (O43186 whole entry): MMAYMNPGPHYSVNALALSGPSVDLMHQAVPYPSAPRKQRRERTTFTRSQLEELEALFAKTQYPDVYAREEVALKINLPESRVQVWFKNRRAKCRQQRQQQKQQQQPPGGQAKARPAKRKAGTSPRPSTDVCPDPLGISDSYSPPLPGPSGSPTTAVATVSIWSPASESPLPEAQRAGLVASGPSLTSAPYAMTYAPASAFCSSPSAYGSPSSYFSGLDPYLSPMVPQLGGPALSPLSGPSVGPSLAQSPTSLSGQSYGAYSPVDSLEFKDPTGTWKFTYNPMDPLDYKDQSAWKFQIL
Procedure, shortened: as §1

ETV1 = ETV1 (Homo sapiens, UniProt P50549 1-477); settings: protein: recombinant; tags: N-terminal GST; dsDNA, one strand shown
Chain of ETV1 (P50549 whole entry): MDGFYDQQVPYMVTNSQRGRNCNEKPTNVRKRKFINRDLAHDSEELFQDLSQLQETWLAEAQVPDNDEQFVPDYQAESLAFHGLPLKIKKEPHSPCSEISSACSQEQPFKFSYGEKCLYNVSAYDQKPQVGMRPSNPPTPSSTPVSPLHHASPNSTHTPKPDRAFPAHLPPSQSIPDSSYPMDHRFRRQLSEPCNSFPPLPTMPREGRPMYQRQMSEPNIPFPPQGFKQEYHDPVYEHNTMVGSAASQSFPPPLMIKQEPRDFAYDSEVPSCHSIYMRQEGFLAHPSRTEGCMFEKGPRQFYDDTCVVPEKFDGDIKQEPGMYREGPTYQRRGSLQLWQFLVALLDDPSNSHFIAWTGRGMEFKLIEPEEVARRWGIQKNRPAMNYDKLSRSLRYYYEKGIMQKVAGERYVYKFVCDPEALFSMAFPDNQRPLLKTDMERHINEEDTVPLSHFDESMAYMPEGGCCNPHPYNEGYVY
Procedure, shortened: as §1

CTTAAT
binding signal (FLI1): 1.37 fold enrichment (6-mer frequency, TF over GST control)
binding signal (ELK1): 1.2 fold enrichment (6-mer frequency, TF over GST control)
binding signal (GABPA): 1.34 fold enrichment (6-mer frequency, TF over GST control)
binding signal (ERG): 1.13 fold enrichment (6-mer frequency, TF over GST control)
binding signal (ELF1): 1.26 fold enrichment (6-mer frequency, TF over GST control)
binding signal (EHF): 1.24 fold enrichment (6-mer frequency, TF over GST control)
binding signal (SPI1): 1.31 fold enrichment (6-mer frequency, TF over GST control)
binding signal (SPIB): 1.3 fold enrichment (6-mer frequency, TF over GST control)
binding signal (ELK3): 1.47 fold enrichment (6-mer frequency, TF over GST control)
binding signal (FEV): 1.23 fold enrichment (6-mer frequency, TF over GST control)
binding signal (ETV5): 1.27 fold enrichment (6-mer frequency, TF over GST control)
binding signal (HSF1): 2.31 fold enrichment (6-mer frequency, TF over GST control)
binding signal (SPIC): 1.32 fold enrichment (6-mer frequency, TF over GST control)
binding signal (ELF4): 1.33 fold enrichment (6-mer frequency, TF over GST control)
binding signal (ELK4): 1.22 fold enrichment (6-mer frequency, TF over GST control)
binding signal (ETV2): 1.25 fold enrichment (6-mer frequency, TF over GST control)
binding signal (ELF3): 1.35 fold enrichment (6-mer frequency, TF over GST control)
binding signal (CRX): 3.69 fold enrichment (6-mer frequency, TF over GST control)
binding signal (ETV1): 1.29 fold enrichment (6-mer frequency, TF over GST control)
